# Inconclusive results are not listed. Calls of active or inactive are those of the source. Calls come from the whole dose curve; as a rule, active = well fitted curve in the direction sought with a large enough effect; inconclusive = small, poorly fitted or top-dose-only effect, or another doubt; inactive = no such curve, though single readings can be large or run the other way.
# Assay: KB-8-5-11 P-gp reporter qHTS against the NCATS DSHEA and TCM libraries (AID 1919977)
# Conditions: KB-8-5-11 cells; series mostly up to 26.1 µM
# Text: Assay Development and Screening Technology Laboratory (ADST)
# National Center for Advancing Translational Sciences (NCATS), Rockville, MD
# National Institute of Health (NIH), Bethesda, Maryland
# Dietary Supplements and Natural Products have minor oversight of their safety and efficacy. We assembled a collection of Dietary Supplements and Natural Products (DSNP) as well as Traditional Chinese Medicinal (TCM) Plant extracts, which were screened against an in vitro panel of assays, including a liver cytochrome p450 enzyme panel, CAR/PXR signaling pathways, and P-gp transporter assays, to assess their activity. This pipeline facilitated the interrogation of Natural Product-Drug Interaction (NaPDI) through prominent metabolizing pathways. In addition, we compared the activity profiles of the DSNP/TCM substances with those of an approved drug collection. Many of the approved drugs have well-annotated mechanisms of action (MOA) while the MOAs for most of the DSNP and TCM samples remain unknown. Based on the premise that compounds with similar activity profiles tend to share similar targets or MOA, we clustered the library activity profiles to identify overlap with the NCATS Pharmaceutical Collection to predict the MOAs of the DSNP/TCM substances. Overall, we highlight four significant bioactivity profiles (measured by p-values) as examples of this prediction. To assess broad cytotoxicity, we employed screening against a HepG2 cell line. In addition, transporter-mediated drug interactions are utilized in the characterization of DDIs using a P-glycoprotein (P-gp) assays. To profile potential P-gp activity, a differential cell viability was measured against two cell lines: a parental KB-3-1 human cervical adenocarcinoma cell line and the drug-resistant subline KB-8-5-11 that overexpresses P-gp.
# To this end, we profiled both collections for potential CAR and/or PXR activity, employing a previously published 1536-well qHTS assay.
# [1] Lee TD, et al. A High-Throughput Screen of a Library of Therapeutics Identifies Cytotoxic Substrates of P-glycoprotein. Mol Pharmacol. Nov 2019;96(5):629-640. doi:10.1124/mol.119.115964
# PROTOCOL TABLE (as described by Inglese J, Shamu CE and Guy RK. 2007)
# SEQUENCE No. (e.g., 1, 2, 3, etc.); PARAMETER (e.g., Cells, Incubation, Reagent, etc.); VALUE; DESCRIPTION.
# 1; Cells; 5 uL; KB-8-5-11 cells, white solid-bottom tissue treated Greiner plate.
# 2; Incubation; 4 hrs; 37C, 95% humidity, 5% CO2.
# 3; Compounds and control; 23 nL; Kalypsis pin tool (Wako USA) equipped with a 1536-well pin head to transfer to the assay plates.
# 4; Incubation; 72 hrs; 37C, 95% humidity, 5% CO2.
# 5; Reagent; 2.5 uL; CellTiter-Glo.
# 6; Centrifuge; 1000 RPM; 15 seconds.
# 7; Incubation; 30 min; room temperature.
# 8; Read; Luminescence; ViewLux plate reader.
# NOTES (numbers refer to Sequence numbers above)
# 1. P-gp-overexpressing subline KB-8-5-11 were maintained in DMEM (Thermofisher catalog #11965) with 10% FBS and 1% penicillin/streptomycin at 37C in 5% CO2. For KB-8-5-11 cells, colchicine was added to the medium at a concentration of 100 ng/ml (after initial cell attachment). For the screen, assay medium was identical to culture medium except for KB-8-5-11, where colchicine was excluded from the medium. Briefly, 5 uL of cells at 1 x 10^5 cells/mL (500 cells/well) were dispensed into a 1536-well white solid-bottom tissue treated plate (Greiner Bio-One) using a Multidrop Combi dispenser.
# 2. Plates were incubated at 37C, 95% humidity, 5% CO2 for ~4 hours to allow for cell attachment.
# 3. Compounds and intraplate control (Bortezomib; final concentration range 228 pM - 7.5 uM) were transferred (16 nL) via pintool (Wako Automation), for a final concentration of 15.6 nM - 30.0 uM (most substances).
# 4. Plates were incubated for ~72 hours at 37C, 95% humidity, 5% CO2.
# 5. Plates were then dispensed with 2.5 uL of CellTiter-Glo.
# 6. The assay plates were centrifuged for 15 seconds at 1,000 RPM's.
# 7. The plates were incubated for 30-minute at room temperature.
# 8. […]
row,Compound,outcome
1,O=C(/C=C/c1ccc(O)c(O)c1)O[C@@H]1C[C@@](OC(=O)/C=C/c2ccc(O)c(O)c2)(C(=O)O)C[C@@H](O)[C@@H]1O,inactive
2,C/C=C/c1ccc(OC)cc1,inactive
3,OC[C@H]1O[C@@H](OCCc2ccc(O)cc2)[C@H](O)[C@@H](O)[C@H]1O,inactive
4,O=C1O[C@H]([C@@H](O)CO)C(O)=C1O,inactive
5,NC(N)=NCCC[C@H](N)C(=O)O,inactive
6,C[C@]12CC[C@H](O)CC1=CC[C@@H]1[C@@H]2CC[C@]2(C)C(=O)CC[C@@H]12,inactive
7,OC1C(O)C(O)C(O)C(O)C1O (stereo unspecified),inactive
8,COc1ccc2cc3[n+](cc2c1OC)CCc1cc2c(cc1-3)OCO2,inactive
9,O=c1ccc2ccccc2o1,inactive
10,Cn1c(=O)c2c(ncn2C)n(C)c1=O,inactive
11,Nc1nc2ncc(CNc3ccc(C(=O)N[C@@H](CCC(=O)O)C(=O)O)cc3)nc2c(=O)[nH]1,inactive

# From PubChem BioAssay (NCATS)
